Assay results published in PubChem BioAssay AID1159580 (chemical genetic matrix, 2015).
Several values for one entry are separate records, joined by “and”; a condition that tells them apart may be missing. Equal entries are not always repeated. Screen size: about 5,500 compounds; about 2,000 (36%) were called active. About 18% were inconclusive and are not listed. The list shows a part of the results. Unmarked numbers belong to inactive results. Rule as the data show it: active = normalized growth mostly below about 0.91 (no sharp cut-off); inconclusive = no clear call, values can overlap the other calls; inactive = mostly above about 0.92.

Assay: chemical genetic growth profiling, strain panel (AID 1159580);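 also: tested at 20 µM; growth read once vehicle control cultures reached saturation at 30 °C; 1 = growth at the plate median or of vehicle wells; lower values mean less growth of the strain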
Details: growth OD

## CN(C)CCOC(=O)COc1ccc(Cl)cc1
S. cerevisiae deletion strains, locus YKL009W, strain mrt4, active compounds read low
  normalized growth: 1.04
S. cerevisiae deletion strains, locus YKL068W, active compounds read low
  normalized growth: 1
S. cerevisiae deletion strains, locus YKL085W, strain MDH1 (second series), active compounds read low
  normalized growth: 1.01
S. cerevisiae deletion strains, locus YKL085W, strain MDH1, active compounds read low
  normalized growth: 1.01
S. cerevisiae deletion strains, locus YKL160W, strain elf1, active compounds read low
  normalized growth: 0.972
S. cerevisiae deletion strains, locus YKL190W, strain CNB1, active compounds read low
  normalized growth: 1.01
S. cerevisiae deletion strains, locus YKR001C, strain vps1, active compounds read low
  normalized growth: 1.14 [resistant] (active)
S. cerevisiae deletion strains, locus YKR026C, strain gcn3, active compounds read low
  normalized growth: 0.948
S. cerevisiae deletion strains, locus YKR091W, strain srl3, active compounds read low
  normalized growth: 0.969
S. cerevisiae deletion strains, locus YLL001W, strain dnm1, active compounds read low
  normalized growth: 0.959
S. cerevisiae deletion strains, locus YLL026W, active compounds read low
  normalized growth: 0.969
S. cerevisiae deletion strains, locus YLL041C, strain sdh2, active compounds read low
  normalized growth: 0.961
S. cerevisiae deletion strains, locus YLR027C, strain aat2, active compounds read low
  normalized growth: 0.972
S. cerevisiae deletion strains, locus YLR039C, strain RIC1, active compounds read low
  normalized growth: 1.61 [resistant] (active)
S. cerevisiae deletion strains, locus YLR058C, strain SHM2, active compounds read low
  normalized growth: 1.02
S. cerevisiae deletion strains, locus YLR102C, strain apc9, active compounds read low
  normalized growth: 1.02
S. cerevisiae deletion strains, locus YLR113W, strain HOG1, active compounds read low
  normalized growth: 0.971
S. cerevisiae deletion strains, locus YLR221C, strain rsa3, active compounds read low
  normalized growth: 0.987
S. cerevisiae deletion strains, locus YLR258W, strain gsy2, active compounds read low
  normalized growth: 0.965
S. cerevisiae deletion strains, locus YLR262C, strain YPT6 (second series), active compounds read low
  normalized growth: 1.08
S. cerevisiae deletion strains, locus YLR262C, strain YPT6, active compounds read low
  normalized growth: 1.85 [resistant] (active)
S. cerevisiae deletion strains, locus YLR268W, strain sec22, active compounds read low
  normalized growth: 1.15 [resistant] (active)
S. cerevisiae deletion strains, locus YLR320W, strain mms22, active compounds read low
  normalized growth: 1.01
S. cerevisiae deletion strains, locus YLR330W, strain CHS5, active compounds read low
  normalized growth: 1.02
S. cerevisiae deletion strains, locus YLR342W, strain FKS1 (second series), active compounds read low
  normalized growth: 0.953
S. cerevisiae deletion strains, locus YLR342W, strain FKS1, active compounds read low
  normalized growth: 0.97
S. cerevisiae deletion strains, locus YLR357W, strain rsc2, active compounds read low
  normalized growth: 1.01
S. cerevisiae deletion strains, locus YLR370C, strain arc18, active compounds read low
  normalized growth: 0.962
S. cerevisiae deletion strains, locus YLR371W, strain rom2, active compounds read low
  normalized growth: 1.02
S. cerevisiae deletion strains, locus YLR384C, strain iki3, active compounds read low
  normalized growth: 0.983
S. cerevisiae deletion strains, locus YLR418C, strain cdc73, active compounds read low
  normalized growth: 1.21 [resistant] (active)
S. cerevisiae deletion strains, locus YML016C, strain PPZ1, active compounds read low
  normalized growth: 1.02
S. cerevisiae deletion strains, locus YML032C, strain rad52, active compounds read low
  normalized growth: 1.07
S. cerevisiae deletion strains, locus YML120C, strain ndi1, active compounds read low
  normalized growth: 0.966
S. cerevisiae deletion strains, locus YML124C, strain tub3, active compounds read low
  normalized growth: 1.04
S. cerevisiae deletion strains, locus YMR058W, strain fet3, active compounds read low
  normalized growth: 0.976
S. cerevisiae deletion strains, locus YMR078C, strain ctf18, active compounds read low
  normalized growth: 1.05
S. cerevisiae deletion strains, locus YMR125W, strain sto1, active compounds read low
  normalized growth: 0.965
S. cerevisiae deletion strains, locus YMR129W, active compounds read low
  normalized growth: 0.973
S. cerevisiae deletion strains, locus YMR205C, strain PFK2, active compounds read low
  normalized growth: 0.986
S. cerevisiae deletion strains, locus YMR223W, strain ubp8, active compounds read low
  normalized growth: 1.04
S. cerevisiae deletion strains, locus YMR231W, strain pep5, active compounds read low
  normalized growth: 0.976
S. cerevisiae deletion strains, locus YMR263W, strain SAP30, active compounds read low
  normalized growth: 1.05
S. cerevisiae deletion strains, locus YMR307W, strain GAS1, active compounds read low
  normalized growth: 0.963
S. cerevisiae deletion strains, locus YNL067W, strain RPL9B, active compounds read low
  normalized growth: 1.06
S. cerevisiae deletion strains, locus YNL071W, strain lat1, active compounds read low
  normalized growth: 0.988
S. cerevisiae deletion strains, locus YNL128W, strain TEP1, active compounds read low
  normalized growth: 1.03
S. cerevisiae deletion strains, locus YNL153C, strain GIM3, active compounds read low
  normalized growth: 1.03 and 0.882
S. cerevisiae deletion strains, locus YNL175C, strain NOP13, active compounds read low
  normalized growth: 0.949
S. cerevisiae deletion strains, locus YNL183C, strain NPR1, active compounds read low
  normalized growth: 0.962
S. cerevisiae deletion strains, locus YNL197C, strain WHI3, active compounds read low
  normalized growth: 0.954
S. cerevisiae deletion strains, locus YNL209W, strain ssb2, active compounds read low
  normalized growth: 0.974
S. cerevisiae deletion strains, locus YNL224C, strain SQS1, active compounds read low
  normalized growth: 1.01
S. cerevisiae deletion strains, locus YNL233W, strain BNI4, active compounds read low
  normalized growth: 1.07
S. cerevisiae deletion strains, locus YNL248C, strain rpa49, active compounds read low
  normalized growth: 0.996
S. cerevisiae deletion strains, locus YNL250W, strain rad50, active compounds read low
  normalized growth: 1.01
S. cerevisiae deletion strains, locus YNL271C, strain bni1, active compounds read low
  normalized growth: 1.04
S. cerevisiae deletion strains, locus YNL298W, strain CLA4, active compounds read low
  normalized growth: 1.02
S. cerevisiae deletion strains, locus YNL307C, strain MCK1, active compounds read low
  normalized growth: 1.05
S. cerevisiae deletion strains, locus YNL322C, strain KRE1 (second series), active compounds read low
  normalized growth: 0.977
S. cerevisiae deletion strains, locus YNL322C, strain KRE1, active compounds read low
  normalized growth: 1.02
S. cerevisiae deletion strains, locus YNR049C, strain mso1, active compounds read low
  normalized growth: 0.955
S. cerevisiae deletion strains, locus YNR052C, strain pop2, active compounds read low
  normalized growth: 1.07
S. cerevisiae deletion strains, locus YOL006C, strain TOP1, active compounds read low
  normalized growth: 1.01
S. cerevisiae deletion strains, locus YOL012C, strain htz1
  normalized growth: 1.88
S. cerevisiae deletion strains, locus YOL147C, strain pex11, active compounds read low
  normalized growth: 1.03
S. cerevisiae deletion strains, locus YOR001W, strain rrp6, active compounds read low
  normalized growth: 0.947
S. cerevisiae deletion strains, locus YOR061W, strain CKA2, active compounds read low
  normalized growth: 1.03
S. cerevisiae deletion strains, locus YOR069W, strain VPS5, active compounds read low
  normalized growth: 1
S. cerevisiae deletion strains, locus YOR070C, strain gyp1, active compounds read low
  normalized growth: 0.984
S. cerevisiae deletion strains, locus YOR080W, strain dia2, active compounds read low
  normalized growth: 0.952
S. cerevisiae deletion strains, locus YOR083W, strain WHI5 (second series), active compounds read low
  normalized growth: 0.994
S. cerevisiae deletion strains, locus YOR083W, strain WHI5, active compounds read low
  normalized growth: 0.979
S. cerevisiae deletion strains, locus YOR106W, strain vam3, active compounds read low
  normalized growth: 1
S. cerevisiae deletion strains, locus YOR136W, strain idh2, active compounds read low
  normalized growth: 1.03
S. cerevisiae deletion strains, locus YOR144C, strain elg1, active compounds read low
  normalized growth: 1.02
S. cerevisiae deletion strains, locus YOR184W, strain ser1, active compounds read low
  normalized growth: 1.15 [resistant] (active)
S. cerevisiae deletion strains, locus YOR231W, strain MKK1, active compounds read low
  normalized growth: 1.05
S. cerevisiae deletion strains, locus YOR265W, strain rbl2, active compounds read low
  normalized growth: 0.964
S. cerevisiae deletion strains, locus YOR270C, strain vph1, active compounds read low
  normalized growth: 0.884
S. cerevisiae deletion strains, locus YOR290C, strain snf2, active compounds read low
  normalized growth: 0.962
S. cerevisiae deletion strains, locus YOR316C, strain cot1, active compounds read low
  normalized growth: 1.02
S. cerevisiae deletion strains, locus YPL051W, strain arl3, active compounds read low
  normalized growth: 0.986
S. cerevisiae deletion strains, locus YPL055C, strain LGE1, active compounds read low
  normalized growth: 1.06 and 1.03
S. cerevisiae deletion strains, locus YPL078C, strain atp4, active compounds read low
  normalized growth: 0.973
S. cerevisiae deletion strains, locus YPL106C, strain sse1, active compounds read low
  normalized growth: 0.878
S. cerevisiae deletion strains, locus YPL240C, strain hsp82, active compounds read low
  normalized growth: 0.957
S. cerevisiae deletion strains, locus YPL241C, strain CIN2, active compounds read low
  normalized growth: 1.01
S. cerevisiae deletion strains, locus YPL256C, strain CLN2, active compounds read low
  normalized growth: 1.1
S. cerevisiae deletion strains, locus YPR119W, strain clb2, active compounds read low
  normalized growth: 1.03
S. cerevisiae deletion strains, locus YPR141C, strain kar3, active compounds read low
  normalized growth: 1.02
S. cerevisiae deletion strains, locus YPR163C, strain tif3, active compounds read low
  normalized growth: 1.06
S. cerevisiae deletion strains, locus YPR167C, strain met16, active compounds read low
  normalized growth: 1.05
S. cerevisiae deletion strains, strain wtn01, active compounds read low
  normalized growth: 1.04
S. cerevisiae strains, strain wild type, active compounds read low
  normalized growth: 1.03
